Bioassay records from PubChem.
MRP-1 activ: activates MRP-1. 140,000 tested, 0.61% active. viability increase, % at 10 µM. H69AR cells + doxorubicin, viability rescue, CellTiter-Glo. AID 799;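 active = viability gain under doxorubicin at or above a set limit, the compound median plus 3 SD, cut at about 4.7% in these data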;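 also: MRP-1 overexpressing cells given doxorubicin 25 µM after compound pretreatment; 18-22 h compound pretreatment then 72 h with doxorubicin before readout; 0% = doxorubicin-only wells and 100% = vehicle-treated cells without doxorubicin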
CYP2C19 activ: cytochrome P450 2C19 (human) activation; recombinant CYP2C19, luciferin-H EGE luminescence; stronger effect = higher value; 0 = fully inhibited enzyme, 1 = untreated enzyme; 96,000 tested, under 10 active; P33261; activation factor at 5 µM;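 active = activation factor of at least 2 at 5 µM in the primary screen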;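 also: 0 = wells with 2.5 mM tranylcypromine and 1 = vehicle-only wells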
Target sequence (P33261 whole entry, looked up): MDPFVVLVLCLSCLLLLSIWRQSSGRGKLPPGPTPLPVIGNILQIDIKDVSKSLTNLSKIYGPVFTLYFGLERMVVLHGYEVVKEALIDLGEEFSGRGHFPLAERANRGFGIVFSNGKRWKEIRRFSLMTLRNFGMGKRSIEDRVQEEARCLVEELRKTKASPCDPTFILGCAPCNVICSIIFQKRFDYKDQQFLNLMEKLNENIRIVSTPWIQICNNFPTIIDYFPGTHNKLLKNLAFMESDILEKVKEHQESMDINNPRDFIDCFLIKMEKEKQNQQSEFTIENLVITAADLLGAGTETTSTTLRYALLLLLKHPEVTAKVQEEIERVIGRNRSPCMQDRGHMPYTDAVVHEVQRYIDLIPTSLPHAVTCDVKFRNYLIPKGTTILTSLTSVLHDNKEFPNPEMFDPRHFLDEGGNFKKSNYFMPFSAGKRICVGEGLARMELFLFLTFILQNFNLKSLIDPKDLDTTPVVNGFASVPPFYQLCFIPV
MRP reversal: reverses drug resistance mediated by MRP | H69AR cells + 2 uM doxorubicin, CellTiter-Glo, 72 h | differential viability (reversal), % at 10 µM | 85,000 tested, 0.04% active;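 active = viability drop by adding the cancer drug above about 55%, with treated viability meeting a 40% cutoff, limit read from the data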;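 also: viability without doxorubicin minus viability with 2 µM doxorubicin for each compound; larger differential means the compound sensitizes cells more to doxorubicin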
CYP2C9 act: CYP2C9 (human) activation; P11712; recombinant CYP2C9, luciferin-H conversion, luminescence; stronger effect = higher value; factor 1 = untreated enzyme, 0 = blocked; activation factor at 5 µM; 96,000 tested, 1.4% active;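 active = activation factor of 2 or more for CYP2C9 at a 5 µM dose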;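 also: 0 = sulfaphenazole-blocked wells and 1 = vehicle-only wells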
CYP2C9 inh: inhibitors of human CYP2C9. P11712. inhibition, % at 5 µM. AID 777. 96,000 tested, 20% active. CYP2C9 Supersomes, luciferin-H conversion, luminescence;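 active = blocking of liver enzyme CYP2C9 beyond about 50% at 5 µM, limit read from the data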
CYP2C19 inh: human CYP2C19 inhibition; P33261; CYP2C19 Supersomes, luciferin-H EGE luminescence, 30 min; inhibition, % at 5 µM; 96,000 tested, 21% active; AID 778;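 active = CYP2C19 inhibition above a set limit at 5 µM in the primary screen, cut at about 50% in these data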;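 also: plate controls were negative control wells for no effect and 2.5 mM tranylcypromine positive control for full effect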
Active calls of the source: *. The list is not random: actives were taken first. Their share in the collection is about 21%.

O=C(Nc1nc(COc2ccccc2)cs1)C12CC3CC(CC(C3)C1)C2 was read as MRP-1 activ 0.2, CYP2C19 activ 0.4, MRP reversal 5.5, CYP2C9 act 0, CYP2C9 inh 95.7* and CYP2C19 inh 56.5*.
NC(=O)CSc1nnc(Cc2ccc3c(c2)OCO3)n1C1CCCCC1 was read as MRP-1 activ -0.6, CYP2C19 activ 0.8, MRP reversal 13.6, CYP2C9 act 1.1, CYP2C9 inh -8.1 and CYP2C19 inh 22.6.
`CC(=O)NCc1ccc(S(=O)(=O)N/N=C/c2ccc(N(C)C)cc2)cc1` gave MRP-1 activ -1.1.
CCCSc1nnc2n(C)c(=O)c3c4c(sc3n12)CCC4 was read as MRP-1 activ -0.7, CYP2C19 activ 0.5, MRP reversal 4.0, CYP2C9 act 0.4, CYP2C9 inh 61.1* and CYP2C19 inh 53.4*.
`Clc1ccc(CON/C=N/c2ncnc3sccc23)c(Cl)c1` gave MRP-1 activ -0.2, CYP2C19 activ 0.8, CYP2C9 act 0.8, CYP2C9 inh 21.9 and CYP2C19 inh 15.0.
O=C(Nc1nc(-c2ccccc2)cs1)C1CCCCN1S(=O)(=O)c1ccccc1 (stereo unspecified) was read as MRP-1 activ -2.8, CYP2C19 activ 0.3, MRP reversal -21.2, CYP2C9 act 0.1, CYP2C9 inh 92.5* and CYP2C19 inh 72.3*.
`Cc1nnc(NC(=O)CSc2nc3ccccc3o2)s1` gave MRP-1 activ 0.8 and MRP reversal 15.7.
Cc1ccc(NC(=O)CSC2=C(C#N)C(c3ccco3)C3=C(CCCC3=O)N2)cc1 (stereo unspecified) was read as MRP-1 activ -3.6, CYP2C19 activ 0.8, MRP reversal -7.3, CYP2C9 act 0.6, CYP2C9 inh 43.3 and CYP2C19 inh 17.8.
COc1ccccc1N1CCN(C(=O)c2cnn3cccnc23)CC1 was read as MRP-1 activ -1.2, CYP2C19 activ 0.9, MRP reversal -18.2, CYP2C9 act 1.1, CYP2C9 inh -7.0 and CYP2C19 inh 8.6.
O=C1c2ccccc2C(=O)N1CCc1nc(-c2cccnc2)no1 was read as MRP-1 activ 0.0, CYP2C19 activ 0.5, MRP reversal -4.1, CYP2C9 act 0.7, CYP2C9 inh 26.5 and CYP2C19 inh 51.0*.
Screening COc1ccc2cc(C3(C)NC(=O)N(CC(=O)Nc4c(C)n(C)n(-c5ccccc5)c4=O)C3=O)ccc2c1 (stereo unspecified) returned MRP-1 activ -1.2.
`CC(C)c1ccc(C2CC(=O)c3cnc(N4CCc5ccccc5C4)nc3C2)cc1` (stereo unspecified) gave MRP-1 activ -1.1, CYP2C19 activ 0.7, CYP2C9 act 0.9, CYP2C9 inh 12.7 and CYP2C19 inh 33.6.
For Cc1ccccc1-c1nc(S(=O)(=O)c2ccc(Cl)cc2)c(NCCN2CCOCC2)o1 the results were MRP-1 activ 0.7, CYP2C19 activ 0.6, MRP reversal 9.6, CYP2C9 act 0.6, CYP2C9 inh 35.9 and CYP2C19 inh 35.3.
`Cc1ccccc1N1C(S)=C(C#N)C(=O)NC12CCCCC2` gave MRP-1 activ -2.5.
For CNC(=O)C1CC(=O)N(Cc2ccccc2)C(=Nc2ccc(OC)cc2)S1 (stereo unspecified) the results were MRP-1 activ -1.3, CYP2C19 activ 0.5, MRP reversal 1.6, CYP2C9 act 0.8, CYP2C9 inh 21.9 and CYP2C19 inh 49.2.
Screening CCCN=C(Nc1ccc(Cl)cc1)c1cccnc1 returned MRP-1 activ -1.4, CYP2C19 activ 0.5, CYP2C9 act 0.9, CYP2C9 inh 12.7 and CYP2C19 inh 53.5*.
Screening Cc1nc([N+](=O)[O-])c(Sc2nc3ccc([N+](=O)[O-])cc3[nH]2)n1Cc1ccccc1 returned MRP-1 activ -5.1.
For Cc1ccc(C)c(Oc2nnnn2-c2ccccc2)c1 the results were MRP-1 activ -1.6, CYP2C19 activ 0.1, MRP reversal -6.6, CYP2C9 act 0.6, CYP2C9 inh 42.8 and CYP2C19 inh 92.8*.
Screening Cc1cc(C)c(S(=O)(=O)N(C)CC(=O)N2CCCCC2)c(C)c1 returned MRP-1 activ -1.7, CYP2C19 activ 0.6, MRP reversal 16.5, CYP2C9 act 2.9*, CYP2C9 inh -185.0 and CYP2C19 inh 44.2.
For COc1ccc(NC(=O)CSc2nccn2-c2ccccc2)cc1 the results were MRP-1 activ -0.1, CYP2C19 activ 0.1, MRP reversal -7.2, CYP2C9 act 0.3, CYP2C9 inh 68.8* and CYP2C19 inh 86.4*.
`O=C(CN1CCC(NC(=O)Nc2ccccc2-c2ccccc2)CC1)NCc1ccco1` gave MRP-1 activ -1.2, CYP2C19 activ 0.5, MRP reversal 8.2, CYP2C9 act 0.4, CYP2C9 inh 57.9* and CYP2C19 inh 46.0.
For CN(C)c1nc(OCCNC(=O)Nc2ccccc2)nc(N2CCOCC2)n1 the results were MRP-1 activ -0.3, CYP2C19 activ 0.5, MRP reversal -6.0, CYP2C9 act 0.2, CYP2C9 inh 80.0* and CYP2C19 inh 53.2*.
`CCCCCCN=CC1=C(O)C(C(=O)OC)C(C)(C)CC1=O` (stereo unspecified) gave MRP-1 activ -0.4, CYP2C19 activ 0.5, MRP reversal 6.6, CYP2C9 act 0.6, CYP2C9 inh 42.1 and CYP2C19 inh 47.3.
For Cc1ccc(C)c(N2CCN(C(=O)c3ccccc3Br)CC2)c1 the results were MRP-1 activ -0.3 and MRP reversal 3.5.
Screening Cc1cc(C(=O)Nc2ccc3c(c2)OCO3)cs1 returned MRP-1 activ -1.5, CYP2C19 activ 0.3, MRP reversal 10.5, CYP2C9 act 0.5, CYP2C9 inh 47.9 and CYP2C19 inh 70.0*.
Screening CC1=C2C3OC(=O)C(C)[C@@H]3CC[C@](C)(O)C2C2C3C4C5(C12)[C@H]1OC(=O)[C@@H](C)C1CC[C@]4(C)O[C@]5(C)[C@@H]3O (stereo partly specified) returned MRP-1 activ -1.4.
COC(=O)C1=C(C)C(c2ccc(OC)cc2)NC(=S)N1 (stereo unspecified) was read as MRP-1 activ -0.8, CYP2C19 activ 0.7, CYP2C9 act 0.9, CYP2C9 inh 12.9 and CYP2C19 inh 30.7.
Screening O=C(NCCCn1ccnc1)C(=O)NCC1OCCCN1S(=O)(=O)c1ccccc1 (stereo unspecified) returned MRP-1 activ 0.5.
CCOC(=O)c1sc2nc[nH]c(=O)c2c1C was read as MRP-1 activ -0.7, CYP2C19 activ 0.9, MRP reversal -7.3, CYP2C9 act 0.9, CYP2C9 inh 14.1 and CYP2C19 inh 13.3.
`O=C(/C=C\Nc1ccccn1)c1ccccc1` gave MRP-1 activ -0.7, CYP2C19 activ 0.2, MRP reversal -4.2, CYP2C9 act 0.6, CYP2C9 inh 38.3 and CYP2C19 inh 78.6*.
For CCOc1cc(CNc2ccc(Br)cc2)cc(Br)c1OCC(=O)NC(C)(C)C the results were MRP-1 activ -3.1, CYP2C19 activ 0.8, CYP2C9 act 0.1, CYP2C9 inh 89.1* and CYP2C19 inh 20.9.
For S=c1[nH]ncn1/N=C/c1cccc(Oc2ccccc2)c1 the results were MRP-1 activ -1.8, CYP2C19 activ 0.4, MRP reversal -79.9, CYP2C9 act 0.5, CYP2C9 inh 49.6 and CYP2C19 inh 61.2*.
